# Test system: Sonic hedgehog protein (Shh)
# Assay: small-molecule binders of Shh protein, primary screen, biochemical, small-molecule microarray, 635/667 nm fluorescence (AID 1151);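 further: Shh protein binding to compounds spotted on small-molecule microarray slides; score combines spot fluorescence intensity with signal-to-noise across triplicate slides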
# Settings: small-molecule microarray binding, 635 nm fluorescence; higher = more signal
row,Compound,composite z-score
1,CCOC(=O)C1=C[C@@H](c2ccccc2)N(S(=O)(=O)c2ccc(C)cc2)[C@H]1c1ccccc1,0.212
2,[N-]=[N+]=NCc1ccccc1C[C@]1(C(=O)N2CCOCC2)COC(c2ccc(OCCCO)cc2)=N1,0.179
3,COCCOC(=O)N1C(=O)[C@@]2(c3cc(C#Cc4ccc(OC)cc4)ccc31)[C@H](C(=O)NC[C@H](O)c1ccccc1)[C@H]1C(=O)O[C@H](c3ccccc3)[C@H](c3ccccc3)N1[C@@H]2c1ccc(OCCO)cc1,1.62
4,COCCOC(=O)N1C(=O)[C@@]2(c3cc(C#CCC(C(=O)OC)C(=O)OC)ccc31)[C@H](c1ccc(OCCO)cc1)N1[C@H](c3ccccc3)[C@H](c3ccccc3)OC(=O)[C@H]1[C@@H]2C(=O)Nc1nc2ccccc2s1,1.6
5,COCCOC(=O)N1C(=O)[C@@]2(c3cc(C#CCNC(N)=O)ccc31)[C@H](c1ccc(O)cc1)N1[C@H](c3ccccc3)[C@H](c3ccccc3)OC(=O)[C@H]1[C@@H]2C(=O)N1CCN(c2ncccn2)CC1,0.905
6,COc1cc(C(O)C2C=CC3C(=O)N(Cc4ccccc4)C(=O)C3N2n2cnnc2)cc(OC)c1OC (stereo not drawn),0.131
7,CCCCC=C[C@@H](NC(=O)c1ccccc1)c1ccccc1,-0.863
8,COc1ccc([Si](C)(C)[C@@H]2[C@@H](CC(=O)N3Cc4ccccc4C[C@H]3CO)O[C@]3(C(=O)N(c4ccccc4)c4ccccc43)[C@H]2C)cc1,1.47
9,CCOC(=O)C1=CCC(c2ccccc2)N(S(=O)(=O)c2ccc([N+](=O)[O-])cc2)C1 (stereo not drawn),0.188
10,[N-]=[N+]=NCc1ccccc1[C@@H]1OC(c2ccc(OCCCO)cc2)=N[C@]1(Cc1ccccc1N=[N+]=[N-])C(=O)N1CCCCC1,0.0257
11,C=CCN1C(=O)[C@]2(O[C@H](CCO)[C@@H]([Si](C)(C)c3ccc(OC)cc3)[C@@H]2C)c2cc(N3C(=O)COc4ccccc43)ccc21,1.18
12,COCCCNC(=O)[C@@]1(c2ccc([N+](=O)[O-])cc2)CC(=O)N(CC23CC4CC(CC(C4)C2)C3)[C@@H]1c1ccc(CO)cc1I,0.636
13,CC(C)OC(=O)CC(=O)CC(O)c1ccc([N+](=O)[O-])cc1 (stereo not drawn),-0.514
14,CCOC(=O)C1=CCC(c2ccco2)N(S(=O)(=O)c2ccc(C)cc2)C1 (stereo not drawn),0.409
15,[N-]=[N+]=Nc1ccccc1[C@@H]1OC(c2ccc(OCCCO)cc2)=N[C@]1(Cc1ccccc1)C(=O)NCc1ccccc1,0.263
16,[N-]=[N+]=NCc1ccccc1C[C@@]1(C(=O)N2CCCCC2)N=C(c2ccc(OCCCO)cc2)O[C@@H]1c1ccccc1CN=[N+]=[N-],-0.306
17,O=C1C2C=CC(C(O)c3ccc(I)cc3)N(Nc3ccccc3)C2C(=O)N1c1ccccc1 (stereo not drawn),0.0756
18,CC(C)C(=C=CC[C@@H](O)c1cccc(OCCO)c1)C[C@@H](O)c1ccccn1,0.935
19,COC(=O)[C@@]1(Cc2ccccc2CN=[N+]=[N-])N=C(c2ccc(OCCCO)cc2)O[C@H]1c1ccccc1,0.381
20,CCOC(=O)C[C@H]1[C@H](OC(=O)c2cc3ccccc3oc2=O)[C@@H](NC(=O)c2ccc3ccccc3c2)c2cc(OCCCO)ccc2N1C(=O)Cc1ccc(OC)cc1,0.47
21,COC(=O)[C@@]1(Cc2ccc(OC)cc2)[C@H]2c3cc(C(=O)N4CCCC4)n(Cc4cc(C)n(C)n4)c3C[C@H]2CN1C(=O)c1ccccc1,-0.319
22,C=C(CCCC)C(=O)CC[C@H](OC(C)=O)c1ccc(OCCO)cc1,-0.0938
23,COc1ccc(C(=O)Nc2cccc(CN3C(=O)[C@]4(O[C@H](CCn5cc([C@H](O)c6ccccc6)nn5)[C@@H]([Si](C)(C)c5ccc(OC)cc5)[C@@H]4C)c4ccccc43)c2)cc1,1.69
24,COCCOC(=O)N1C(=O)[C@@]2(c3cc(C#CC4=CCCCC4)ccc31)[C@H](C(=O)N1CCCCCCC1)[C@H]1C(=O)O[C@H](c3ccccc3)[C@H](c3ccccc3)N1[C@@H]2c1ccc(OCCO)cc1,1.25
25,C=C(CCCC)/C(=C/C[C@H](OC(C)=O)c1ccc(OCCO)cc1)c1cc(C(=O)OC)ccc1OC,0.803
26,COc1ccc([Si](C)(C)[C@H]2[C@H](CC(=O)N3CCC[C@H]3CO)O[C@@]3(C(=O)N(Cc4ccc(N5CCC5=O)cc4)c4ccccc43)[C@@H]2C)cc1,1.77
27,[N-]=[N+]=NCc1ccccc1[C@@H]1OC(c2ccc(OCCCO)cc2)=N[C@]1(Cc1ccccc1N=[N+]=[N-])C(=O)NCCN1CCOCC1,0.387
28,O=C1C[C@@](C(=O)NCC(F)(F)F)(c2ccc([N+](=O)[O-])cc2)[C@@H](c2ccc(CO)cc2)N1CC12CC3CC(CC(C3)C1)C2,1.34

# From PubChem BioAssay
